# From PubChem
# This is a sample that favours compounds with a hit; in the whole collection about 0.92% have one here.
# RPL19A TOR yeast = modulators of TOR pathway RPL19A-GFP in S. cerevisiae; percent response vs DMSO, % at 10 µM; S. cerevisiae RPL19A-GFP strain, flow cytometry, 3 h; hits give low values; 0.3% of 330,000 active;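 active = percent response vs DMSO below 50%; inconclusive = fewer than 70 events counted for the yeast strain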;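 note: median channel GFP fluorescence of the barcoded RPL19A-GFP strain; ratio of sample median GFP to plate DMSO average so 100% = DMSO; lower means less RPL19A-GFP as with rapamycin TOR inhibition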
# AGP1-GFP MLPCN = yeast TOR pathway AGP1-GFP modulation; 0.02% of 320,000 active; S. cerevisiae AGP1-GFP multiplex flow cytometry, 3 h; GFP as percent of DMSO wells; GFP response vs DMSO, % at 10 µM;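 active = GFP response relative to DMSO above a set limit, near screen average plus 3 SD, cut at about 150% in these data; inconclusive = fewer than 70 cells counted for the yeast strain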;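 note: median GFP channel fluorescence of the gated AGP1 strain per well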
# MEP2-GFP yeast = alters MEP2-GFP fluorescence in TOR pathway yeast screen | S. cerevisiae MEP2-GFP strain, flow cytometry GFP, 3 h; 100% = DMSO control level | GFP response vs DMSO, % at 10 µM | 0.51% of 330,000 active;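 active = GFP response versus DMSO above a set limit, roughly screen mean plus 3 SD, cut at about 180% in these data; inconclusive = fewer than 70 cells counted for a yeast strain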;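 note: median GFP fluorescence of the barcode-gated MEP2-GFP cells per well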
# LAP4-GFP MLPCN = alters LAP4-GFP fluorescence in TOR pathway yeast screen | AID 2023 | S. cerevisiae LAP4-GFP multiplex, flow cytometry GFP, 3 h; median GFP as percent of DMSO wells | 0.34% of 320,000 active | GFP response vs DMSO, % at 10 µM;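 active = GFP response vs DMSO above a set limit, about the screen mean plus 3 SD, cut at about 150% in these data; inconclusive = under 70 cell events counted for the yeast strain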
# CIT2-GFP yeast = alters CIT2-GFP fluorescence in TOR pathway yeast screen; S. cerevisiae CIT2-GFP strain, flow cytometry, 3 h; 100 means same as DMSO wells; GFP response vs DMSO, % at 10 µM; 0.065% of 320,000 active;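 active = GFP response relative to DMSO above a set limit, near the screen mean plus 3 SD, cut at about 150% in these data; inconclusive = Fewer than 70 cells measured for a yeast strain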;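 note: ratio of well median GFP fluorescence to mean of DMSO wells on the plate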
# An asterisk follows results filed as active; ? = inconclusive; · = not tested or not shown; [ ] = dose if it differs, or a comment.
SMILES,RPL19A TOR yeast,AGP1-GFP MLPCN,MEP2-GFP yeast,LAP4-GFP MLPCN,CIT2-GFP yeast
O=C(NCCc1ccc(Cl)cc1)C(=O)Nc1cc2c3c(c1)CC(=O)N3CCC2,88,99,87,102,95
COc1cccc(C2Nc3ccccc3NC3=C2C(=O)CC(C)(C)C3)c1OC (stereo unspecified),94,98,100,73,111
COc1ccc(-n2c(=S)[nH]c3cc(C(=O)NCCCN4CCCC4=O)ccc3c2=O)cc1OC,47*[may fluoresce violet],?,?,?,?
O=C1OC(c2ccc(F)cc2)=C/C1=C\c1ccc(O)cc1,103,101,108,95,105
CCc1nnc(NC(=O)CSc2nc(C)cc(C)c2C#N)s1,99,108,105,104,100
Cc1ccc(N/N=C/c2c(O)cc(C)oc2=O)cc1,105,81,100,94,132
O=C(NN1C(=O)/C(=C\c2ccc(O)c([N+](=O)[O-])c2)SC1=S)c1ccccc1Cl,63,51,175*,154*,137
COc1cc(-n2c(C)nc3cc(C(=O)O)ccc32)cc(OC)c1OC,95,107,104,111,101
COc1ccc(N=c2oc3cc(O)ccc3cc2C(=O)NCC2CCCO2)c(OC)c1 (stereo unspecified),43*[may fluoresce violet],?,348*[may fluoresce violet],82,?
Cc1nc(Nc2cnc(/C=C/c3cc(C(=O)Nc4cccc(C(F)(F)F)c4)ccc3C)cn2)cc(N2CCNCC2)n1,45*[may fluoresce violet],12,198*[may fluoresce violet],107,?
NNC(=O)c1ccc(CSc2cccc3cccnc23)cc1,103,102,109,114,96
O=C(CCS(=O)(=O)c1ccc(F)cc1)N1CCOCC1,66,13,528*[may fluoresce violet],89,?
Cc1cccc(CSc2cccc3cccnc23)c1,93,85,102,164*,89
CCOc1ccc(-c2nnc(-c3ccccc3)o2)cc1,30*[may fluoresce violet],·,394*[may fluoresce violet],94,?
CCC(=O)N1CCc2cc(Br)cc(S(=O)(=O)N3CCCC(C(=O)NC(C)(C)C)C3)c21 (stereo unspecified),53,15,326*[may fluoresce violet],74,?
Cc1cc(C)c2c(N=NN3CCOCC3)[nH]nc2n1,97,123,111,109,151*
CC1CCCC(N2CCN(S(=O)(=O)c3ccccc3)CC2)C1 (stereo unspecified),52,?,226*[may fluoresce violet],77,?
Cc1cccc(N=c2oc3cc(O)ccc3cc2C(N)=O)c1,40*,97,124,102,95
COc1ccc2cc(C(N)=O)c(=Nc3ccc(C)cc3)oc2c1,102,107,106,102,106
CCOCC(=O)Nc1ccc2c(c1)OCCO2,29*[may fluoresce violet],?,261*[may fluoresce violet],89,?
CC(C)(CC(=O)O)CC(=O)Nc1ccccc1Oc1ccccc1,41*[may fluoresce violet],?,249*[may fluoresce violet],56,?
O=[n+]1c2c(n([O-])c3cc(F)c(N4CCCC4)cc31)CCCC2,34*[may fluoresce violet],?,229*[may fluoresce violet],89,?
CCCCn1c(N)c(N(C)C(=O)c2cc3c(s2)CCCCC3)c(=O)[nH]c1=O,89,89,88,88,80
COC(=O)C(NC(=O)c1ccccc1)=C1C=C(C)OC(C)=C1,64,·,209*[may fluoresce violet],101,?
CCOC(=O)CN1C(=O)N[C@@H](c2cccc(F)c2)C(C(=O)OC)=C1C,100,88,92,127,101
SMILES,RPL19A TOR yeast,AGP1-GFP MLPCN,MEP2-GFP yeast,LAP4-GFP MLPCN,CIT2-GFP yeast
CC(=O)Nc1ccc(S(=O)(=O)NCCC(=O)NCCOc2ccccc2)cc1,97,102,104,100,102
CC12CCC(C(=O)N3CCc4ccccc43)(CC1=O)C2(C)C (stereo unspecified),·,32,282*[may fluoresce violet],96,?
Nc1ccn(CC(=O)NCCc2ccccn2)c(=O)n1,103,101,99,106,95
COCCCNC(=O)c1cc2c(-c3ccc(Cl)cc3)nn(C)c2s1,100,100,102,101,97
O=C(O)c1ncc(Cl)c(Cl)c1Cl,96,92,95,99,86
O=C(/C=C/c1ccccc1)NC(=S)NNC(=O)c1ccco1,93,96,105,126,110
COCC(=O)Nc1sc2c(c1C(=O)OC)CCCC2,98,90,103,112,97
